Measured values: the supplement of paper PMC10849652
Of roughly 7,900 targets only a part is listed; those with a hit were picked by preference. About 0.6% of all pairs of compound and target were hits. Unmarked numbers belong to inactive results.

Experiments:
Test in all cases: log2 fold change, soluble protein after heating vs DMSO (PISA); higher = thermal stabilisation; K562 cells, 10 uM, 30 min; active = over 0.2 and 3.5 SD of the protein, either way, in both replicates (recomputed)
IRAK-1-4 Inhibitor I = compound: C1COCCN1CCN2C3=CC=CC=C3N=C2NC(=O)C4=CC(=CC=C4)[N+](=O)[O-] [IRAK-1-4 Inhibitor I]
In short: (§1)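 K562 cells (2×10^6 cells/mL) were treated with 10 μM compound for 30 min, and aliquots were heated for 3 min over 48°C-58°C. Pooled aliquots were extracted in PBS with 0.5% NP-40 at 4°C, and the supernatant after 21,000xg for 90 min was measured by TMTpro 16plex LC-MS/MS with channel sums equalised. Reported thermal stability, relative to control samples and from duplicates, is a log2 fold change.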

ibrutinib = compound: C=CC(=O)N1CCC[C@@H](n2nc(-c3ccc(Oc4ccccc4)cc3)c3c(N)ncnc32)C1 [ibrutinib]
In short: as §1

[1] = compound: CC(=O)c1cnc2ccc(-c3cc(Cl)c(O)c(Cl)c3)nc2c1N[C@H]1CC[C@H](CN(C)C)CC1
In short: as §1

ralimetinib = compound: CC(C)(C)Cn1c(N)nc2ccc(-c3[nH]c(C(C)(C)C)nc3-c3ccc(F)cc3)nc21 [ralimetinib]
In short: as §1

[2] = compound: CC(C)(O)CC(=O)NCCn1ccc2ncnc(Nc3ccc(Oc4cccc(C(F)(F)F)c4)c(Cl)c3)c21
In short: as §1

[3] = compound: CC(C)C1=C2N=C(C=C(N2N=C1)NCC3=CC=CC=C3)NCCCCCCN
In short: as §1

[4] = compound: CC(C)C[C@@H](C=O)NC(=O)[C@H](CC(C)C)NC(=O)[C@H](CC(C)C)NC(=O)OCc1ccccc1
In short: as §1

pinometostat = compound: CC(C)N(C[C@H]1O[C@@H](n2cnc3c(N)ncnc32)[C@H](O)[C@@H]1O)[C@H]1C[C@@H](CCc2nc3cc(C(C)(C)C)ccc3[nH]2)C1 [pinometostat]
In short: as §1

[5] = compound: CC1=C(C(CC(=O)N1)C2=CC=C(C=C2)C(F)(F)F)C(=O)NC3=C(C=C4C(=C3)C=NN4)F
In short: as §1

[6] = compound: CC1=C(C2=C(C=C1)C(=O)C3=CC=CC=C3N2CCCN)C
In short: as §1

[7] = compound: CC1=C(C=C(C=C1)NC(=O)C2=CC(=CC=C2)C(C)(C)C#N)NC3=CC4=C(C=C3)N=CN(C4=O)C
In short: as §1

[8] = compound: CC1=C(C=C(C=C1)NC(=O)C2=CC(=CC=C2)N(C)C)NC(=O)C3=CC=C(C=C3)O
In short: as §1

[9] = compound: CC1=CC=C(C=C1)SC2=C3C=C(SC3=CN=C2)C(=O)N
In short: as §1

[10] = compound: CC1=NC(=CC=C1)C2=C(N=C(N2)C(C)(C)C)C3=CC4=NC=CN=C4C=C3
In short: as §1

Nexturastat A = compound: CCCCN(Cc1ccc(C(=O)NO)cc1)C(=O)Nc1ccccc1 [Nexturastat A]
In short: as §1

vemurafenib = compound: CCCS(=O)(=O)Nc1ccc(F)c(C(=O)c2c[nH]c3ncc(-c4ccc(Cl)cc4)cc23)c1F [vemurafenib]
In short: as §1

[11] = compound: CCCS(=O)(=O)Nc1ccc(F)c(C(=O)c2c[nH]c3ncc(Cl)cc23)c1F
In short: as §1

[12] = compound: CCCc1cc(C)[nH]c(=O)c1CNC(=O)c1cc(-c2ccnc(N3CCN(C)CC3)c2)cc2c1cnn2C(C)C
In short: as §1

givinostat = compound: CCN(CC)Cc1ccc2cc(COC(=O)Nc3ccc(C(=O)NO)cc3)ccc2c1 [givinostat]
In short: as §1

barasertib = compound: CCN(CCCOc1ccc2c(Nc3cc(CC(=O)Nc4cccc(F)c4)[nH]n3)ncnc2c1)CCOP(=O)(O)O [barasertib]
In short: as §1

Sequence of UniProt Q9UKL6 (Q9UKL6 whole entry, looked up): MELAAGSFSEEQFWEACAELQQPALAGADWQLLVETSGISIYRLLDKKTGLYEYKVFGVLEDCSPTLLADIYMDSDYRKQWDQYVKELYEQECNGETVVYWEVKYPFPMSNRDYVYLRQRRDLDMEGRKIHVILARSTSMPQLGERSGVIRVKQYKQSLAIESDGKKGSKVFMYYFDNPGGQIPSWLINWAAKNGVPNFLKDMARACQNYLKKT
Sequence of UniProt Q14181 (Q14181 whole entry, looked up): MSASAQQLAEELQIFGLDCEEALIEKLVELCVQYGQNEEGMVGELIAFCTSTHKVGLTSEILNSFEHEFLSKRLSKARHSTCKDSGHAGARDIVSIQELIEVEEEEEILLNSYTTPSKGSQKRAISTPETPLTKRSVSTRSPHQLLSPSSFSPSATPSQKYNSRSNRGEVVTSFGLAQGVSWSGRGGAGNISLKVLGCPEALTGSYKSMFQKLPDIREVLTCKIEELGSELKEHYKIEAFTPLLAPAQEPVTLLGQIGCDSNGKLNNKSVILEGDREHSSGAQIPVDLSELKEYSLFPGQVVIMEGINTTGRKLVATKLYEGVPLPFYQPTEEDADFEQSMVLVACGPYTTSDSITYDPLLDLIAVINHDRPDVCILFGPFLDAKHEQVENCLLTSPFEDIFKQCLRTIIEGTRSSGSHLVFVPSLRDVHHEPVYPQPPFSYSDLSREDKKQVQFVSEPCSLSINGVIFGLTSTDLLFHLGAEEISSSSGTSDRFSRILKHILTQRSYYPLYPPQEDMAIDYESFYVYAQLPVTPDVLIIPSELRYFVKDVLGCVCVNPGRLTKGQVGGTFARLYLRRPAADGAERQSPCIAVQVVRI
Sequence of UniProt Q7RTV0 (Q7RTV0 whole entry, looked up): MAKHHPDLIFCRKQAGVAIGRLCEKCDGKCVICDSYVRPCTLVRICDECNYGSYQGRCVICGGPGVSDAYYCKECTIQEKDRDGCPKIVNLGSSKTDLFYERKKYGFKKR
Sequence of UniProt Q15185 (Q15185 whole entry, looked up): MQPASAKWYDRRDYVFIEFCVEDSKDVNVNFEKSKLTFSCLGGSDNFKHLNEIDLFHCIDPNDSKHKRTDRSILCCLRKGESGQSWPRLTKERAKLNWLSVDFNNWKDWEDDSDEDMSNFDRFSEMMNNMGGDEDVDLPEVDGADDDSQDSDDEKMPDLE
Sequence of UniProt O95602 (O95602 whole entry, looked up): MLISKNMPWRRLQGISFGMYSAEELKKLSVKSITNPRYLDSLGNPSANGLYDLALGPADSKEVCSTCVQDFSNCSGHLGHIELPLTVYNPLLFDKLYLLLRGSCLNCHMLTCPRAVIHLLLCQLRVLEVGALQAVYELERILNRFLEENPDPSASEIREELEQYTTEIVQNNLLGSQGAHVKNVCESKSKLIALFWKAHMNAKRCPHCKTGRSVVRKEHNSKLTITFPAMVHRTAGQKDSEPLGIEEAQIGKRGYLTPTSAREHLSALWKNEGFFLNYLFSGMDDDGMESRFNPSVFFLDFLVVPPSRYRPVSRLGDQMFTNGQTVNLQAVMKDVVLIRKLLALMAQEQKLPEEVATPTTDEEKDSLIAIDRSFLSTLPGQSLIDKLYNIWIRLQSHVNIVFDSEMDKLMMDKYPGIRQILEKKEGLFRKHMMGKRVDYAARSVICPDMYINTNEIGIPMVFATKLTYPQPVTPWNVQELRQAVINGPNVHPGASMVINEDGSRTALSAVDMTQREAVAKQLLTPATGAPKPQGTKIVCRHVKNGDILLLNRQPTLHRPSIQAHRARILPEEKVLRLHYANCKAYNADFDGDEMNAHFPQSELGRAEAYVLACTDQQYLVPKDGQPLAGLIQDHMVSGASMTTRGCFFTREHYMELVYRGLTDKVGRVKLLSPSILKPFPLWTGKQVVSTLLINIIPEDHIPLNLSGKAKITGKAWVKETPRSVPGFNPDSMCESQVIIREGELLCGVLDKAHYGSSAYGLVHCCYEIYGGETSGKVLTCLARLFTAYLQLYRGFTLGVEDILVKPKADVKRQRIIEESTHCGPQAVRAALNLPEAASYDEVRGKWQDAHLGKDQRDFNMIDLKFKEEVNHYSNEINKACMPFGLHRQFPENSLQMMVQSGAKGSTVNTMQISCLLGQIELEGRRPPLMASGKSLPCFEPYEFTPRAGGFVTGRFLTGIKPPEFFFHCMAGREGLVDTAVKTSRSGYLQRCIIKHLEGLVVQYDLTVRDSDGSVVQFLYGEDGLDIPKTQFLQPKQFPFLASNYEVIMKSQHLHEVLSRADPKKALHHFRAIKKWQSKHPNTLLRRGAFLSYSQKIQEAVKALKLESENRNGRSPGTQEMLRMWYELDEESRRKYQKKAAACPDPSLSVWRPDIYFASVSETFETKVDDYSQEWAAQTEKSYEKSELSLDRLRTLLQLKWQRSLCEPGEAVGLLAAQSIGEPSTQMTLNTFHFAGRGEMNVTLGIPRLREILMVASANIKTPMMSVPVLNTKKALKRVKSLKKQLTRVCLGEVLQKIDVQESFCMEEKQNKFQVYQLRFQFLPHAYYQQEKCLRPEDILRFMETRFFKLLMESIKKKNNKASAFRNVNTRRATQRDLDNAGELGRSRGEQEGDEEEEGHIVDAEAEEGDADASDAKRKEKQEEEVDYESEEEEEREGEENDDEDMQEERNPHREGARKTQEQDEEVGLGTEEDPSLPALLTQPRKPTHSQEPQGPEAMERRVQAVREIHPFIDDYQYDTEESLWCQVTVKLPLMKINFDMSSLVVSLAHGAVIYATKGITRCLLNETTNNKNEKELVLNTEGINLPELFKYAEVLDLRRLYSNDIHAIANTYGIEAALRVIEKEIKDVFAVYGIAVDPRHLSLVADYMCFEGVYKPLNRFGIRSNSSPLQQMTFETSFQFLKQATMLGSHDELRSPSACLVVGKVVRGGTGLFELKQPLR
Sequence of UniProt Q04759 (Q04759 whole entry, looked up): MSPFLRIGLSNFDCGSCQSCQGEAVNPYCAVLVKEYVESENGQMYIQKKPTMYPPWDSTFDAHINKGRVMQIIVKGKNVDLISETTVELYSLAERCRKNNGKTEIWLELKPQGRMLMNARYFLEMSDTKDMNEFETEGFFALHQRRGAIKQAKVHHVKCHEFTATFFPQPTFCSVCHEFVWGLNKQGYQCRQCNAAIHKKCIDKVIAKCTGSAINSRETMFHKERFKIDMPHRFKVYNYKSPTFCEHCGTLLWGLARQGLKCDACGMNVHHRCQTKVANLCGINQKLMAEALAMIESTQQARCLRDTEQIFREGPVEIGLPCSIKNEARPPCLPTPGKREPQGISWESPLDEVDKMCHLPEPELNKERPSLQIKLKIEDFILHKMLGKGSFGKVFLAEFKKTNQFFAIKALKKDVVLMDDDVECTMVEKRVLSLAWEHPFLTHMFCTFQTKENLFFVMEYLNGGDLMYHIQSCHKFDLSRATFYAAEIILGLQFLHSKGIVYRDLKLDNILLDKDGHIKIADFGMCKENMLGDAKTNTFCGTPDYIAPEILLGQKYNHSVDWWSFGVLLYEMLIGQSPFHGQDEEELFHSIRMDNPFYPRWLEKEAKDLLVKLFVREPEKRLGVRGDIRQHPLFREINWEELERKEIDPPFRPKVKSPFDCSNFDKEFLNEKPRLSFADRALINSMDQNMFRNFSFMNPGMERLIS
Sequence of UniProt Q10713 (Q10713 whole entry, looked up): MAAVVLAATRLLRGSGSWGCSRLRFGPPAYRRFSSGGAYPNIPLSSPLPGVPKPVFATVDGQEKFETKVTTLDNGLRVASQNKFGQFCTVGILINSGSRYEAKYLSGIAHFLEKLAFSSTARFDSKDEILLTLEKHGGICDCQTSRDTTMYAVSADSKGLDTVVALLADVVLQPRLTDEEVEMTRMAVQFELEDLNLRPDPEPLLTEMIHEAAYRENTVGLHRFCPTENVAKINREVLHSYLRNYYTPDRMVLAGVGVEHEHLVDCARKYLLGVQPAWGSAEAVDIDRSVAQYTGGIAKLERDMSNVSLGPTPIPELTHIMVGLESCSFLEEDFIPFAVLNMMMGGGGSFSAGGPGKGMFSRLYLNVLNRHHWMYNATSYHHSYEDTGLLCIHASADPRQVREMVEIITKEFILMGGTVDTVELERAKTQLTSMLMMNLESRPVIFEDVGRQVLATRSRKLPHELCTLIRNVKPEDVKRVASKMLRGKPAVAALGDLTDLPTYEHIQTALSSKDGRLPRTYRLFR
Sequence of UniProt P48556 (P48556 whole entry, looked up): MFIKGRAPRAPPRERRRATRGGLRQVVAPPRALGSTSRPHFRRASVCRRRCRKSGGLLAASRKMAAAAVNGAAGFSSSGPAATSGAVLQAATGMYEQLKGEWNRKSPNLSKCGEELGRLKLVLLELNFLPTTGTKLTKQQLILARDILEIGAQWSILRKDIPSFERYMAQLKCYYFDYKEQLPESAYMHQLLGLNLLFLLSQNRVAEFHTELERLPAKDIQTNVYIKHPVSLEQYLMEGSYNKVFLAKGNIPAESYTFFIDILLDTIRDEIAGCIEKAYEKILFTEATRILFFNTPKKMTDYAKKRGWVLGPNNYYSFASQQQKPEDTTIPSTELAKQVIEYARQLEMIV
Sequence of UniProt Q96KB5 (Q96KB5 whole entry, looked up): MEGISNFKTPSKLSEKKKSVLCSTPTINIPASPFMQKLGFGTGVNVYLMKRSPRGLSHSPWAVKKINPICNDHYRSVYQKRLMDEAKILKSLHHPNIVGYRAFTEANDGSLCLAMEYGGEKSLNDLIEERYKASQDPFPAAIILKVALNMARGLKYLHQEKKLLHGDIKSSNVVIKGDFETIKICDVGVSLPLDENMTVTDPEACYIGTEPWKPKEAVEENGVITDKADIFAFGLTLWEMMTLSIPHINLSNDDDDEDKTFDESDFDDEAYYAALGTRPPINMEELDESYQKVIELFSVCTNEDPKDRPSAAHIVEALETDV
Sequence of UniProt P25788 (P25788 whole entry, looked up): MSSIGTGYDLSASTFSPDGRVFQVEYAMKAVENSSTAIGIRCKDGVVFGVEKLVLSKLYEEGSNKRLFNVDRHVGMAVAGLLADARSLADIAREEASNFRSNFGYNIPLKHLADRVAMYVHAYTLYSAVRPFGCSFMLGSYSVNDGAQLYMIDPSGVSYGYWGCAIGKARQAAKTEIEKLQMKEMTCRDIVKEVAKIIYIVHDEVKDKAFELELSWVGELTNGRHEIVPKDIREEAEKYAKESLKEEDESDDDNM

Row | Target | log2 fold change (IRAK-1-4 Inhibitor I) | log2 fold change (ibrutinib) | log2 fold change [1] | log2 fold change (ralimetinib) | log2 fold change [2] | log2 fold change [3] | log2 fold change [4] | log2 fold change (pinometostat) | log2 fold change [5] | log2 fold change [6] | log2 fold change [7] | log2 fold change [8] | log2 fold change [9] | log2 fold change [10] | log2 fold change (Nexturastat A) | log2 fold change (vemurafenib) | log2 fold change [11] | log2 fold change [12] | log2 fold change (givinostat) | log2 fold change (barasertib)
1 | PRPF4B (UniProt Q13523) | -0.126 | -0.015 | -0.263 | -0.001 | 0.138 | -0.029 | 0.077 | 0.099 | -0.006 | -0.209 | -0.024 | 0.018 | -0.079 | -0.082 | 0.158 | 0.052 | 0.03 | -0.098 | 0.082 | -0.05
2 | PSMA3 (UniProt P25788) | -0.027 | -0.013 | 0.008 | 0.037 | 0.071 | 0.102 | -0.065 | -0.033 | -0.02 | -0.014 | 0.01 | 0.027 | -0.025 | 0.013 | -0.039 | -0.001 | -0.019 | -0.011 | -0.011 | -0.034
3 | PMPCA (UniProt Q10713) | 0.016 | -0.008 | -0.029 | 0.057 | -0.155 | 0.097 | -0.003 | -0.015 | -0.034 | 0.055 | 0.046 | -0.049 | 0.014 | 0.006 | -0.102 | 0.025 | 0.037 | -0.006 | -0.019 | -0.027
4 | POLA2 (UniProt Q14181) | 0.015 | -0.038 | -0.073 | -0.028 | -0.083 | -0.258 (active) | 0.011 | 0.041 | 0 | -0.021 | 0.073 | 0.044 | -0.037 | 0.061 | -0.011 | 0.034 | 0.048 | -0.02 | 0.021 | 0.021
5 | PRKCQ (UniProt Q04759) | 0.004 | -0.026 | -2.02 (active) | -0.02 | -0.037 | -0.103 | -0.011 | 0.028 | 0.024 | 0.018 | 0.013 | -0.043 | 0.073 | -0.004 | -0.055 | 0.015 | 0.065 | -0.065 | 0.052 | 0.03
6 | PPP2R5E (UniProt Q16537) | -0.01 | -0.001 | -0.033 | -0.029 | -0.046 | -0.144 | 0.019 | 0.015 | 0.028 | 0.136 | -0.049 | -0.065 | -0.023 | 0.066 | 0.003 | 0.027 | 0.07 | 0.03 | 0.032 | 0.027
7 | PSME4 (UniProt Q14997) | 0.003 | -0.022 | -0.023 | -0.024 | -0.097 | -0.043 | 0.271 (active) | 0.068 | 0.023 | 0.105 | 0.017 | -0.02 | -0.024 | -0.017 | -0.034 | -0.014 | -0.005 | -0.043 | 0.022 | -0.007
8 | PTGES3 (UniProt Q15185) | 0.04 | 0 | -0.01 | 0.017 | -0.103 | -0.247 | -0.079 | -0.081 | 0.008 | -0.202 | 0.039 | -0.073 | 0.044 | 0.078 | -0.046 | 0.032 | 0.111 | 0.034 | 0.026 | 0.064
9 | PPM1G (UniProt O15355) | -0.095 | -0.102 | -0.098 | -0.044 | -0.17 | -0.223 | 0.088 | -0.067 | -0.121 | -0.002 | 0.087 | -0.04 | -0.031 | 0.048 | -0.053 | 0.112 | 0.13 | 0.067 | 0.17 | 0.052
10 | PBK (UniProt Q96KB5) | -0.142 | -0.059 | 0 | 0.111 | -0.144 | -0.286 | 0.06 | 0.071 | -0.011 | -0.08 | 0.01 | -0.056 | 0.069 | -0.001 | 0.037 | 0.124 | 0.14 | 0.144 | 0.143 | 0.145
11 | PTRH2 (UniProt Q9Y3E5) | 0.059 | 0.031 | 0.075 | 0.085 | -0.065 | 0.062 | -0.081 | -0.033 | -0.008 | 0.017 | 0.009 | -0.007 | 0.032 | 0.144 | -0.078 | -0.05 | -0.009 | -0.025 | -0.064 | -0.022
12 | PHF5A (UniProt Q7RTV0) | 0.02 | 0.001 | 0.008 | 0 | 0.088 | 0.242 (active) | -0.073 | -0.073 | 0.011 | 0.109 | -0.019 | -0.046 | -0.023 | -0.012 | -0.017 | -0.075 | -0.064 | 0.021 | -0.075 | -0.032
13 | PSMD8 (UniProt P48556) | -0.058 | -0.033 | 0.076 | -0.012 | 0.022 | 0.016 | -0.194 | 0.031 | 0.051 | -0.014 | 0.044 | 0.047 | -0.056 | -0.045 | 0.128 | -0.082 | -0.073 | 0.022 | -0.04 | -0.034
14 | POLR1A (UniProt O95602) | 0.06 | 0.06 | 0.022 | 0.153 | -0.022 | -0.091 | 0.005 | 0.07 | 0.052 | -0.14 | -0.082 | -0.019 | -0.198 | -0.185 | 0.489 (active) | 0.052 | 0.062 | 0.321 | 0.083 | 0.016
15 | PCTP (UniProt Q9UKL6) | -0.009 | -0.018 | 0.054 | -0.081 | -0.091 | -0.266 (active) | -0.012 | -0.013 | 0.04 | 0.005 | -0.007 | 0.004 | 0.052 | 0.039 | -0.003 | 0.005 | 0.066 | 0.026 | -0.035 | 0.013
